These sequences were tested on LXRb homodimer (NR concentration 270 nM) (assay: PBM binding z-score (relative to random genomic background probes); higher = stronger binding; sequences stand for … in GC…GCGATTGACAGCGTAGAATGAAGG).
Summary of the method: (§1)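 Ligand-free nuclear receptor dimers were bound for 1 h to custom Agilent 4×180K protein-binding microarrays. Detection used antibodies against each partner (one per run). Binding z-scores rest on regression-normalized fluorescence, with random background probes as the reference.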

Q: With TTACCAAGGTGAAAGTCGTTGATCCCTCTGTAGA as the sequence, how does the PBM binding z-score read?
A: The PBM binding z-score was -0.747.

Q: How did the PBM binding z-score turn out when GTACGAAGGTGAATAGGTCGTTGATGAGTAGGCG was run?
A: Its PBM binding z-score is -0.557.

Q: Which PBM binding z-score does the source give for TGTTGTAGATCAACAGGAGGTTAAGAAAGATCGA here?
A: The PBM binding z-score was -0.0946.

Q: With TCATATAGGTAAATGCTAGGTGAGAGTCCGATCT as the sequence, how does the PBM binding z-score read?
A: Its PBM binding z-score is -0.13.

Q: GATACAGTGTCAGCTAGAGGCCAGAGTATGGAAA was tested. Which PBM binding z-score did it give?
A: The PBM binding z-score was -0.98.

Q: How did the PBM binding z-score turn out when CCTACTGGGACACGAAAGGTCATTGATTCAGTGA was run?
A: The PBM binding z-score was 0.785.

Q: TCTCGGAGGACACGAGAGGTCAGAGCTCGACATC was tested. Which PBM binding z-score did it give?
A: The PBM binding z-score was -0.47.

Q: How did the PBM binding z-score turn out when CGTCGAAGGTCAAAGGTCAGTGAAGAGATGACGG was run?
A: The PBM binding z-score was 1.89.

Q: TCTACAGGGTCAAAGGCCAGAGTACGAATGTCGA was tested. Which PBM binding z-score did it give?
A: The PBM binding z-score was 0.605.

Q: With TCTAGCAGGCCAGAGGATCACTCAAGAGGTACGG as the sequence, how does the PBM binding z-score read?
A: The PBM binding z-score was -1.43.

Q: With CCTACTGGGCCAAAGGTTATTGATTCCAATGCTC as the sequence, how does the PBM binding z-score read?
A: Its PBM binding z-score is -0.363.

Q: How did the PBM binding z-score turn out when CGTCCAAGGTCAATGGTAGGTCAGTGAAAGCATT was run?
A: Its PBM binding z-score is 0.432.

Q: How did the PBM binding z-score turn out when TCTCGGAGGAGACGAAAGGTCAGAGCTCGACATC was run?
A: Its PBM binding z-score is -0.403.

Q: How did the PBM binding z-score turn out when TGAATGAGTTTATAAGATCAGGGAACGTTGCAAA was run?
A: Its PBM binding z-score is -0.337.

Q: How did the PBM binding z-score turn out when ATCTCTAGGTAAAGATAGTTCGGTGAATGCAAAT was run?
A: Its PBM binding z-score is 0.531.

Q: How did the PBM binding z-score turn out when AGAACGAGGGCACGCTGAGTTGAAAGCAGAGTAG was run?
A: The PBM binding z-score was -0.933.

Q: Which PBM binding z-score does the source give for TGAATGAGGTTATACGATCAGGGAACGTTGCAAA here?
A: Its PBM binding z-score is -0.18.

Q: Which PBM binding z-score does the source give for TGAATGAGATTAAAGATCAGGGAACGTGGCGTCG here?
A: Its PBM binding z-score is -0.389.

Q: GATACAGGGTCACCTAGAGGCCAGAGTATGGAAA was tested. Which PBM binding z-score did it give?
A: The PBM binding z-score was -0.035.

Q: With CTGGAAAGGTCGTGCTCAGGTGAGTATACCAAAC as the sequence, how does the PBM binding z-score read?
A: The PBM binding z-score was -0.505.

Q: With TTACCAAGGTGTAAGGTCGTTGATGCACGCCTTG as the sequence, how does the PBM binding z-score read?
A: The PBM binding z-score was -0.764.

Q: For CGTCAAAGTTCAACTAAGGTACCGTAAAGCACGC, which PBM binding z-score is on record?
A: The PBM binding z-score was 2.24.

Q: For CGTCCAAGGTCAAGGTTAGTGAAAGAGACTCGAA, which PBM binding z-score is on record?
A: The PBM binding z-score was 0.41.

Q: TCTGCTAGATCAGTTGGTCAGCTAACGAGCTGCC was tested. Which PBM binding z-score did it give?
A: Its PBM binding z-score is -0.764.

Q: How did the PBM binding z-score turn out when TCATATAGTTAAATGCTAGGTGAAAGTCCGATCT was run?
A: Its PBM binding z-score is 0.331.

Q: CCAACTGGGGCATAAGGTTACCATAAGCCAGCCC was tested. Which PBM binding z-score did it give?
A: The PBM binding z-score was -1.05.

Q: With ATCTCTAGGTAACAAGTGCAGTGAAAGAGAGGAC as the sequence, how does the PBM binding z-score read?
A: Its PBM binding z-score is 0.699.

Q: Which PBM binding z-score does the source give for GCATATAGGTAAAACAAGGTGAAAGTCCGATTGT here?
A: The PBM binding z-score was -0.664.

Q: How did the PBM binding z-score turn out when TTACCAAGGTGAAAGGCCGTTGATGCACGCCTTG was run?
A: The PBM binding z-score was -0.951.

Q: How did the PBM binding z-score turn out when CCTATTAGTTGACCAGAAGGGCAACCGAAGCTCG was run?
A: The PBM binding z-score was 0.735.

Q: Which PBM binding z-score does the source give for TCTCGGAGGACACGAAGATCAGAGCTTTCCAGAG here?
A: Its PBM binding z-score is -1.08.

Q: TCTGCTAGGTCAACGATGGTCAGCCAATCTGCTA was tested. Which PBM binding z-score did it give?
A: The PBM binding z-score was -0.0158.

Q: Which PBM binding z-score does the source give for CCGACTGGGGCATAAGGTTACGATAAGCCAGCCC here?
A: Its PBM binding z-score is -1.42.

Q: For ACTAGCAGGCCAAGGGTCACCCAAGATTAGTCCG, which PBM binding z-score is on record?
A: Its PBM binding z-score is -0.624.

Q: With ACTTACGGGTCAACGAGGTAATAGCACGCGTATA as the sequence, how does the PBM binding z-score read?
A: The PBM binding z-score was 0.727.

Q: With GCTACCAGGCCATTTGGGTCACTCAATGACGGGC as the sequence, how does the PBM binding z-score read?
A: Its PBM binding z-score is -0.419.

Q: TCGAGTAGGTTAGTCGGGGCATTCATCCAACATA was tested. Which PBM binding z-score did it give?
A: The PBM binding z-score was -0.262.

Q: With CGAACTAGCTCAGAACAGGACAGTGAAGGATGAT as the sequence, how does the PBM binding z-score read?
A: Its PBM binding z-score is -0.565.

Q: TCATATAGGTAAAGGCGAAAGTCGAACGATATGA was tested. Which PBM binding z-score did it give?
A: Its PBM binding z-score is -0.044.

The sequences below were run on PPARa:RXRa (NR concentration 270 nM, RXRa partner concentration 90 nM) in the same assay as above.
Summary of the method: as §1

Q: With TTACCAAGGTGAAAGTCGTTGATCCCTCTGTAGA as the sequence, how does the PBM binding z-score read?
A: The PBM binding z-score was 2.1.

Q: How did the PBM binding z-score turn out when GTACGAAGGTGAATAGGTCGTTGATGAGTAGGCG was run?
A: The PBM binding z-score was 2.15.

Q: How did the PBM binding z-score turn out when TGTTGTAGATCAACAGGAGGTTAAGAAAGATCGA was run?
A: Its PBM binding z-score is 0.963.

Q: For TCATATAGGTAAATGCTAGGTGAGAGTCCGATCT, which PBM binding z-score is on record?
A: The PBM binding z-score was 1.05.

Q: GATACAGTGTCAGCTAGAGGCCAGAGTATGGAAA was tested. Which PBM binding z-score did it give?
A: The PBM binding z-score was -0.257.

Q: How did the PBM binding z-score turn out when CCTACTGGGACACGAAAGGTCATTGATTCAGTGA was run?
A: The PBM binding z-score was 4.65.

Q: With TCTCGGAGGACACGAGAGGTCAGAGCTCGACATC as the sequence, how does the PBM binding z-score read?
A: Its PBM binding z-score is 2.99.

Q: With CGTCGAAGGTCAAAGGTCAGTGAAGAGATGACGG as the sequence, how does the PBM binding z-score read?
A: The PBM binding z-score was 7.42.

Q: TCTACAGGGTCAAAGGCCAGAGTACGAATGTCGA was tested. Which PBM binding z-score did it give?
A: Its PBM binding z-score is 5.99.

Q: How did the PBM binding z-score turn out when TCTAGCAGGCCAGAGGATCACTCAAGAGGTACGG was run?
A: The PBM binding z-score was -0.206.

Q: With CCTACTGGGCCAAAGGTTATTGATTCCAATGCTC as the sequence, how does the PBM binding z-score read?
A: The PBM binding z-score was 5.33.

Q: Which PBM binding z-score does the source give for CGTCCAAGGTCAATGGTAGGTCAGTGAAAGCATT here?
A: The PBM binding z-score was 5.14.

Q: How did the PBM binding z-score turn out when TCTCGGAGGAGACGAAAGGTCAGAGCTCGACATC was run?
A: Its PBM binding z-score is 3.49.

Q: Which PBM binding z-score does the source give for TGAATGAGTTTATAAGATCAGGGAACGTTGCAAA here?
A: Its PBM binding z-score is 0.00137.

Q: Which PBM binding z-score does the source give for ATCTCTAGGTAAAGATAGTTCGGTGAATGCAAAT here?
A: The PBM binding z-score was 0.121.

Q: Which PBM binding z-score does the source give for AGAACGAGGGCACGCTGAGTTGAAAGCAGAGTAG here?
A: Its PBM binding z-score is 2.38.

Q: TGAATGAGGTTATACGATCAGGGAACGTTGCAAA was tested. Which PBM binding z-score did it give?
A: The PBM binding z-score was 2.91.

Q: For TGAATGAGATTAAAGATCAGGGAACGTGGCGTCG, which PBM binding z-score is on record?
A: Its PBM binding z-score is 0.409.

Q: GATACAGGGTCACCTAGAGGCCAGAGTATGGAAA was tested. Which PBM binding z-score did it give?
A: The PBM binding z-score was 5.79.

Q: With CTGGAAAGGTCGTGCTCAGGTGAGTATACCAAAC as the sequence, how does the PBM binding z-score read?
A: The PBM binding z-score was 4.7.

Q: With TTACCAAGGTGTAAGGTCGTTGATGCACGCCTTG as the sequence, how does the PBM binding z-score read?
A: The PBM binding z-score was 2.06.

Q: For CGTCAAAGTTCAACTAAGGTACCGTAAAGCACGC, which PBM binding z-score is on record?
A: The PBM binding z-score was 5.12.

Q: How did the PBM binding z-score turn out when CGTCCAAGGTCAAGGTTAGTGAAAGAGACTCGAA was run?
A: The PBM binding z-score was 5.63.

Q: TCTGCTAGATCAGTTGGTCAGCTAACGAGCTGCC was tested. Which PBM binding z-score did it give?
A: Its PBM binding z-score is -0.465.

Q: Which PBM binding z-score does the source give for TCATATAGTTAAATGCTAGGTGAAAGTCCGATCT here?
A: The PBM binding z-score was 0.834.

Q: For CCAACTGGGGCATAAGGTTACCATAAGCCAGCCC, which PBM binding z-score is on record?
A: The PBM binding z-score was 2.56.

Q: ATCTCTAGGTAACAAGTGCAGTGAAAGAGAGGAC was tested. Which PBM binding z-score did it give?
A: The PBM binding z-score was 0.43.

Q: GCATATAGGTAAAACAAGGTGAAAGTCCGATTGT was tested. Which PBM binding z-score did it give?
A: The PBM binding z-score was 1.96.

Q: For TTACCAAGGTGAAAGGCCGTTGATGCACGCCTTG, which PBM binding z-score is on record?
A: The PBM binding z-score was 2.49.

Q: CCTATTAGTTGACCAGAAGGGCAACCGAAGCTCG was tested. Which PBM binding z-score did it give?
A: Its PBM binding z-score is 0.431.

Q: Which PBM binding z-score does the source give for TCTCGGAGGACACGAAGATCAGAGCTTTCCAGAG here?
A: The PBM binding z-score was 0.0727.

Q: TCTGCTAGGTCAACGATGGTCAGCCAATCTGCTA was tested. Which PBM binding z-score did it give?
A: Its PBM binding z-score is 3.17.

Q: Which PBM binding z-score does the source give for CCGACTGGGGCATAAGGTTACGATAAGCCAGCCC here?
A: The PBM binding z-score was 2.41.

Q: Which PBM binding z-score does the source give for ACTAGCAGGCCAAGGGTCACCCAAGATTAGTCCG here?
A: Its PBM binding z-score is 5.01.

Q: Which PBM binding z-score does the source give for ACTTACGGGTCAACGAGGTAATAGCACGCGTATA here?
A: The PBM binding z-score was 5.72.

Q: With GCTACCAGGCCATTTGGGTCACTCAATGACGGGC as the sequence, how does the PBM binding z-score read?
A: The PBM binding z-score was 1.57.

Q: With TCGAGTAGGTTAGTCGGGGCATTCATCCAACATA as the sequence, how does the PBM binding z-score read?
A: Its PBM binding z-score is 0.795.

Q: For CGAACTAGCTCAGAACAGGACAGTGAAGGATGAT, which PBM binding z-score is on record?
A: The PBM binding z-score was -0.547.

Q: For TCATATAGGTAAAGGCGAAAGTCGAACGATATGA, which PBM binding z-score is on record?
A: The PBM binding z-score was 1.3.

From the supplement of paper PMC6555819
